# Bioassay records (PubChem)
# The list is not random: actives were taken first. Their share in the collection is about 2.8%.
# SENP8 block-1 – SENP8 (human) protease inhibition; Q96LD8; actives 0.64% (n = 360,000); recombinant SENP8, Nedd8 substrate fluorescence; inhibition, % at 20 µM; AID 602440; in the data active = inhibition mostly above about 40%, no sharp cut-off; inactive = mostly below about 27%
# SENP6 block – SENP6 protease inhibition | Q9GZR1 | Recombinant SENP6 catalytic domain, aminoluciferin luminescence | inhibition, % at 10 µM | actives 1.8% (n = 330,000);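 active = inhibition above about 50% at the single tested dose, limit read from the data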;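 also: plate controls were DMSO wells with enzyme for no effect and DMSO wells lacking enzyme for full effect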
# Target sequence (Q9GZR1 628-1112 limits assumed): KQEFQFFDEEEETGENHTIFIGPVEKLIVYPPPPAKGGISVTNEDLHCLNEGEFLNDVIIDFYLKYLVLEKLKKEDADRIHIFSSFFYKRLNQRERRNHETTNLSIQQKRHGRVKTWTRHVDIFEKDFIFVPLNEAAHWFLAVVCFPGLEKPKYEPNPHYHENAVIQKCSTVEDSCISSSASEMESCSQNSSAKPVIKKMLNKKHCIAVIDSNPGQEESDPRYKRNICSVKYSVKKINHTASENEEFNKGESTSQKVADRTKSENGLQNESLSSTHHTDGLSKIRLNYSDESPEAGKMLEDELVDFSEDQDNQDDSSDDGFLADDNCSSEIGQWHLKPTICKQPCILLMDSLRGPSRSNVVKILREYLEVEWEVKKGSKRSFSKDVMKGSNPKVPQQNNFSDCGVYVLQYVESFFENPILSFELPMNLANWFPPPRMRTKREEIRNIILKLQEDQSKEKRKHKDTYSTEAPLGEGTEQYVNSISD
# SENP8 block-2 – SENP8 protease inhibition; AID 2540; purified SENP8, Z-RLRGG-aminoluciferin cleavage, luminescence; Q96LD8; inhibition, % at 10 µM; actives 1.2% (n = 330,000); in the data active = inhibition above about 50%
# HSP90 refold inh – HSP90 refolding inhibition in rabbit reticulocyte lysate. actives 0.91% (n = 290,000). luciferase refolding luminescence, 3 h. AID 1789. inhibition, % at 5.6 µM;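 active = inhibition above the screen-wide mean plus 3 SD, computed separately per campaign, cut at about 16% in these data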;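 also: 0% = DMSO wells and 100% = 60 µM geldanamycin wells; inhibitors lower the luminescence because luciferase stays unfolded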
# Platelet DG rel – platelet dense granule release activity | actives 0.22% (n = 300,000) | human platelet-rich plasma, SFLLRN dense granule ATP release, luminescence | inhibition, %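 (compounds screened at 7.5 µM in platelet-rich plasma)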;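 active = mean replicate score, as percent of positive control, at or above 50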
# SENP7 inh – SENP7 protease inhibition. Q9BQF6. recombinant SENP7, Z-RLRGG-aminoluciferin luminescence, 40 min. inhibition, % at 5 µM. actives 1.5% (n = 330,000). AID 434973;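 active = inhibition above about 50% at the single test dose, limit read from the data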;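 also: plate controls were DMSO with enzyme for no effect and no enzyme buffer wells for full effect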
# SENP8 conf-1 – human SENP8 inhibition, confirmed | shares compounds with SENP7 inh | Recombinant SENP8, Z-RLRGG-aminoluciferin luminescence, 60 min | inhibition, % at 12.5 µM | actives 40% (n = 6,200);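 active = mean inhibition across replicates above about 50%, limit read from the data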
# SENP6 confirm – confirmation of human SENP6 protease inhibitors | recombinant SENP6, Z-RLRGG-aminoluciferin luminescence | shares compounds with SENP7 inh | actives 58% (n = 6,200) | AID 488915 | inhibition, % at 12.5 µM
# SENP7 conf – confirmation of human SENP7 protease inhibitors; shares compounds with SENP7 inh; recombinant SENP7, Z-RLRGG-aminoluciferin luminescence, 40 min; inhibition, % at 12.5 µM; actives 69% (n = 6,200); AID 488917
# Casp3 SENP sel – selectivity test for SENP inhibitors: human caspase-3 inhibition. AID 488918. purified caspase-3, Z-DEVD-aminoluciferin luminescence, 60 min. inhibition, % at 12.5 µM. actives 60% (n = 6,200). shares compounds with SENP7 inh;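 active = mean inhibition above about 50%, limit read from the data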;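 also: plate controls were enzyme with DMSO for no effect and wells without caspase-3 for full effect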
# Luc interf – interferes with luciferase luminescence in SENP counter-screen | shares compounds with SENP7 inh | Pre-incubated SENP8/Z-RLRGG-aminoluciferin, luciferase luminescence interference | inhibition, % at 12.5 µM | actives 39% (n = 6,200) | AID 488919;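 active = mean inhibition above about 50% when retested at one dose, limit read from the data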;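 also: plate controls were DMSO wells with completed reaction for no effect and substrate without enzyme for full effect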
# SENP8 conf-2 – SENP8 (human) inhibition, single concentration confirmation; actives 15% (n = 1,400); inhibition, % at 25 µM; AID 624319; shares compounds with SENP8 block-1; purified SENP8, Nedd8-AMC/pro-Nedd8 cleavage fluorescence, 30 min; in the data active = inhibition mostly above about 39%, no sharp cut-off; inactive = mostly below about 34%
# Starred values were filed as active, the others as inactive; x = no result given.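 The calls were made as follows, unless noted: active = mean inhibition above about 50% in the one-dose retest (limit read from the data); inactive = the rest.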
SMILES,SENP8 block-1,SENP6 block,SENP8 block-2,HSP90 refold inh,Platelet DG rel,SENP7 inh,SENP8 conf-1,SENP6 confirm,SENP7 conf,Casp3 SENP sel,Luc interf,SENP8 conf-2
COC(=O)c1[nH]c(=O)c2ccccc2c1O,40.6*,63.6*,52.5*,2.9,-2.6,17.1,-9.1,12.7,-6.7,4.7,-9.8,-31.6
O=[N+]([O-])c1ccccc1N/N=C/c1c[nH]c2ccccc12,41.3*,81.6*,63.5*,-3.5,3.5,79.1*,30.7,43.6,95.5*,29.8,7.9,17.3
Cc1[nH][nH]c(=O)c1C(c1c(C)[nH][nH]c1=O)c1cn(Cc2cccc3ccccc23)c2ccccc12,86.2*,57.2*,42.3,7.2,x,23.7,2.6,37.7,16.7,-1.3,-3.9,84.8*
c1ccc(-c2ccncn2)cc1,14.0,x,x,x,x,x,x,x,x,x,x,x
Cc1ccc(SCc2cn3ccccc3n2)cc1,14.0,21.2,10.2,4.7,-27.3,22.8,x,x,x,x,x,x
CN(/N=C/C=C/c1ccccc1)c1cc(=O)n(C)c(=O)[nH]1,15.1,-11.1,2.2,2.0,-8.7,3.2,x,x,x,x,x,x
Nc1scc2c(C(=O)N/N=C/c3ccc(Cl)cc3)nn(-c3ccccc3)c(=O)c12,68.6*,50.1*,24.8,15.5,0.1,9.2,21.1,25.9,18.0,24.2,-3.2,86.4*
Cc1c(C#N)c(O)n(C)c(=O)c1N=Nc1ccc(S(N)(=O)=O)cc1,48.7*,x,x,4.0,-4.3,x,x,x,x,x,x,17.7
Cc1cc(NC(=O)C2CCCCC2C(=O)O)ccc1NC(=O)c1ccccc1 (stereo not given),-5.8,0.7,-2.3,3.8,19.6,3.2,x,x,x,x,x,x
Cn1cc([N+](=O)[O-])c(C(=O)N/N=C\c2c[nH]c3ccccc23)n1,12.5,-6.8,-2.2,-0.2,2.9,7.1,x,x,x,x,x,x
Cc1cc(C)cc(N=Cc2ccc([N+](=O)[O-])s2)c1,75.4*,56.8*,29.1,3.6,-3.2,16.6,14.2,41.2,9.2,-3.8,-3.4,82.6*
O=[N+]([O-])c1ccc(C=Nc2ccc(Cl)c([N+](=O)[O-])c2)s1,75.8*,50.2*,35.0,-1.6,x,21.1,4.8,40.2,21.6,4.0,2.6,79.9*
COC(=O)C1=CN(c2ccc3c(c2)OCO3)C(N)=C(C#N)C1c1ccccc1 (stereo not given),-56.5,x,x,x,x,x,x,x,x,x,x,x
COC(=O)Cn1c2ccc(OC)cc2c2nc3ccccc3nc21,9.8,3.8,7.0,0.1,0.1,1.7,x,x,x,x,x,x
CC(=O)NC1=NN(C(C)=O)C(c2ccco2)S1 (stereo not given),16.9,-5.7,-2.3,1.2,6.6,-9.3,x,x,x,x,x,x
O=C(CNc1ccc2ccccc2c1)N/N=C/c1ccc(C(=O)O)cc1,-203.2,-9.8,2.7,0.0,-0.9,-0.5,x,x,x,x,x,x
CC1=NN(c2ccc(F)cc2)C(=O)C1C(c1cccc(O)c1)c1c(C)[nH]n(-c2ccc(F)cc2)c1=O (stereo not given),89.7*,23.1,27.2,14.9,-0.7,57.8*,-17.3,19.4,5.5,-2.5,-1.2,52.3*
CN(C)c1ccc(NC(=O)Oc2ccccc2)cc1,43.6*,75.1*,35.7,1.0,33.3,3.6,63.5*,60.7*,85.4*,81.4*,45.6,10.0
CC(=O)Nc1ccc(C(=O)O)cc1,46.0*,-12.7,11.4,x,x,-0.6,x,x,x,x,x,5.3
